POLI inh – blocks human DNA polymerase iota activity; Q9UNA4; AID 588590; Potency, µM (highest dose often 115 µM), hits mostly inhibitors; Pol iota fluorescent replication assay, 10 min; 1% of 390,000 active
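Pol iota at 10 nM preincubated 15 min with compounds at room temperature; reaction started with fluorescent substrate, 50 nM final. Fluorescence read kinetically at 0 and 10 min; buffer-only wells as negative control.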
Pol beta inh – blocks human DNA polymerase beta activity. P06746. Pol beta primer extension/strand displacement, fluorescence kinetic. Potency, µM (doses to about 114 µM), most hits filed as inhibitors. 1.3% of 340,000 active. AID 485314
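Pol beta (10 nM) and compounds were preincubated 15 min at room temperature, then 50 nM substrate (final) started primer extension/strand displacement. Reads were taken at 0 and 10 min; concentration-response data were fitted to a four-parameter Hill equation.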
PI4K2A inh – inhibitors of human PI4K2A | Q9BTU6 | purified PI4K2A, ADP-Glo luminescence, 1 h; hits give low values | activity change, negative = inhibition, % at 76.9 µM | 0.13% of 420,000 active | AID 1346378; in the data active = activity change below about -50%; inconclusive = mostly about -30% to -49%
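Compounds are screened against recombinant PI4K2A using PI as substrate and ATP, the latter dispensed at 300 microM. Reactions run one hour at ambient temperature before ADP-Glo detection; full inhibition defined by wells lacking enzyme.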
PI5P4Ka inh – PI5P4K alpha (human) kinase inhibition | 1.2% of 330,000 active | max response, % | AID 652105 | PI5P4Kalpha enzyme, ADP-Glo luminescence, 60 min; hits give low values; active = max response of -50% or lower; inconclusive = between -30% and -50%; inactive = -30% or higher; also: value at the top dose of about 77 µM
Target sequence (P48426 whole entry, looked up): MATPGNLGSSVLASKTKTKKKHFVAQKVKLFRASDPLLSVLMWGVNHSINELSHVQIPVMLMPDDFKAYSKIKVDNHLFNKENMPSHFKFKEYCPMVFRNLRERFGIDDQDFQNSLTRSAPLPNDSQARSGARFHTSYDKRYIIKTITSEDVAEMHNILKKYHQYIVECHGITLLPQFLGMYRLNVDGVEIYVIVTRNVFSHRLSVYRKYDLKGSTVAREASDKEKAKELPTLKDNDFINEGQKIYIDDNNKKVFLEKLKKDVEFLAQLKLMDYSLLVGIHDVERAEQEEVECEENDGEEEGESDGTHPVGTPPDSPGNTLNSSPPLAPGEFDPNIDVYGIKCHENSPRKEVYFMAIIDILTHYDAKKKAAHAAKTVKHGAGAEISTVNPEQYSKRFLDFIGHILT
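Quantitative HTS of the MLSMR library against PI5P4Kalpha with substrate. ATP added last at 5 microM final; room temperature, 60 minutes. Remaining ATP depleted, ADP converted and read as luminescence.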
POLH inh – blocks human DNA polymerase eta activity; recombinant Pol eta, fluorescent DNA replication assay; AID 588591; Q9Y253; Potency, µM (top dose mostly 114 µM), most hits filed as inhibitors; 1.2% of 390,000 active
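Fluorescent replication assay: 50 nM final substrate added after a 15 min room-temperature compound preincubation with 10 nM enzyme. Signal taken at 0 min and again at 10 min.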
Pol kappa inh – DNA polymerase kappa (human) inhibition. Q9UBT6. purified Pol kappa, fluorescent DNA synthesis assay, 10 min. Potency, µM (titrated, usually from 107 µM), most hits filed as inhibitors. 0.53% of 400,000 active. AID 588579
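10 nM Pol kappa preincubated 15 min at room temperature with compounds, then reaction started with substrate at 50 nM final. Fluorescence read kinetically at 0 and 10 min; buffer-only wells served as negative control.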
Large screens that a line does not name were inactive. Shown are actives, neighbours in structure and some others; about 2.8% of the full set was active somewhere. Unless noted, calls follow the shape of the dose curve; as a rule, active = well fitted inhibition curve with a large enough effect; inconclusive = small, poorly fitted or top-dose-only effect, or another doubt; inactive = no such curve, though single readings can be large or run the other way.

CCN(CC)C(=O)Nc1cnc2ccccc2c1	Pol beta inh inconclusive
C/C(=N\NC(=O)Cc1cc(=O)[nH][nH]1)c1cccc([N+](=O)[O-])c1	POLI inh 7.1µM
Cc1ccc(C(=O)N/N=C\c2ccc(-c3ccc(Cl)c(Cl)c3)o2)cn1	Pol beta inh 20µM
COc1ccc(Br)cc1/C=N/NC(=O)c1ccc(COc2ccc3c(c2)CCC3)o1	none
COc1cccc2cc(C(=O)Oc3ccccc3)c(=O)oc12	Pol beta inh 89µM, POLH inh inconclusive
Cc1ccc2nc(-c3ccc(NC(=O)c4ccco4)cc3)[nH]c2c1	POLI inh inconclusive, Pol beta inh 25µM, POLH inh inconclusive (no result: PI5P4Ka inh)
COc1cc(/C=C2/C(=N)N3N=C(C)SC3=NC2=O)ccc1OS(=O)(=O)c1ccc(C)cc1	POLI inh inconclusive
Cc1ccc(-c2nc(NC(=O)CSc3cc(C)c4ccccc4n3)ns2)cc1	Pol beta inh 8.91µM, POLH inh inconclusive
O=C(CCCCn1ccc(=O)[nH]c1=O)Nc1ccc(C(=O)O)c(O)c1	PI5P4Ka inh -71.4 (no result: Pol beta inh)
O=C(CN1C(=O)c2ccc([N+](=O)[O-])cc2C1=O)NCc1ccco1	none
Cc1nc2ccccc2c(C)c1CC(=O)N(C)CC(=O)Nc1cccc(F)c1	POLI inh inconclusive (no result: Pol beta inh)
COC(=O)CSc1nc2c(c(-c3ccco3)c1C#N)CCCC2	POLI inh inconclusive, Pol beta inh 22.4µM, PI5P4Ka inh inconclusive, POLH inh inconclusive
CCc1ccc([C@@H]2CC=C(C(=O)O)[C@H](c3ccc(C(C)(C)C)cc3)N2S(=O)(=O)c2ccc(C)cc2)cc1	PI5P4Ka inh inconclusive, POLH inh 32µM (no result: Pol beta inh)
C/C=C(\C)C(=O)NCCN1C2=NC[C@@H](Cc3ccccc3)N2C[C@H]1Cc1ccc(O)cc1	POLI inh 70.8µM
COc1cc(OC)c(NC(=O)CCS(=O)(=O)c2ccc3c(c2)oc(=O)n3C)cc1Cl	none (no result: PI5P4Ka inh)
CCOc1cccc(C(=O)NC(=S)Nc2ccc(Cl)cc2C(=O)O)c1	PI5P4Ka inh -59.8
Cn1c(=O)[nH]c(=O)c2c1nc(CN1CCN(c3ccccc3)CC1)n2Cc1c(F)cccc1Cl	none (no result: PI5P4Ka inh)
COc1ccc(S(=O)(=O)N2CCCCC2)cc1C(=O)Nc1cc(C)on1	none
O=C(CCNS(=O)(=O)c1ccc2c(c1)CCCC(=O)N2)NCc1ccccc1Cl	none (no result: PI5P4Ka inh)
NC(=N\N=Cc1ccccc1)/C(N)=N/N=Cc1ccccc1	none (no result: Pol beta inh)
N#C/C(=C\c1ccc(-c2cccc([N+](=O)[O-])c2)o1)C(=O)Nc1nc(-c2cccs2)cs1	POLI inh inconclusive, PI5P4Ka inh -52
COc1ccc(C=C2CS(=O)(=O)CC(=Cc3ccc(OC)cc3)C2=O)cc1	POLH inh 50µM (no result: POLI inh, Pol beta inh, Pol kappa inh)
O=C(NC(=S)NNC(=O)c1ccco1)c1ccccc1	none
COC(=O)C1CCN(C(=O)COC(=O)CNS(=O)(=O)c2ccc(SC)c([N+](=O)[O-])c2)CC1	POLI inh 79.4µM, POLH inh inconclusive (no result: Pol beta inh)
O=C(O)c1ccccc1-c1ccc(/C=C2\SC(=O)N(c3ccccc3)C2=O)o1	POLI inh inconclusive, Pol beta inh inconclusive, POLH inh inconclusive
COC(=O)[C@@]12CCCCC3=C1N(CCC3)C(=O)[C@H]2CC(=O)NCCCCc1ccccc1	none (no result: POLI inh, Pol beta inh, PI5P4Ka inh, POLH inh, Pol kappa inh)
Cc1ccc(-n2c(SCC(=O)Nc3ccccc3-c3ccccc3)nnc2-c2cccs2)cc1	none (no result: POLI inh, Pol beta inh, PI5P4Ka inh, POLH inh, Pol kappa inh)
Cc1ccc(S(=O)(=O)N2C(c3ccc(Cl)c(Cl)c3)CC=C(C(=O)O)C2c2ccc(Cl)cc2)cc1 (stereo not drawn)	none (no result: POLI inh, Pol beta inh, POLH inh, Pol kappa inh)
CCCCOc1ccc(Nc2cc(Cl)ccc2C(=O)O)cn1	Pol beta inh 39.8µM
CCOc1ccc(C=Nc2ccc(/C=C/c3ccnc4ccccc34)cc2)cc1OCC	none (no result: Pol beta inh, PI4K2A inh, PI5P4Ka inh, POLH inh)
CC(C)(C)OC(=O)N1CCCC1C(=O)NC1COC2CC(n3cc(F)c(=O)[nH]c3=O)OC12 (stereo not drawn)	none (no result: Pol beta inh, PI4K2A inh, PI5P4Ka inh, POLH inh)
Cc1ccc(CN2CCCCC(NC(=O)Nc3ccccc3)C2=O)cc1 (stereo not drawn)	none (no result: POLI inh, Pol beta inh, PI5P4Ka inh, POLH inh, Pol kappa inh)
COC(=O)N/N=C/c1ccc([N+](=O)[O-])o1	POLI inh 56.2µM, Pol beta inh inconclusive
